# Most compounds without a hit are left out; they make up all but 3.9% or so of the library.
# GPR32 ag = activates human resolvin D1 receptor GPR32. O75388. CHO-K1 GPR32 beta-arrestin PathHunter luminescence, 90 min; zero percent set by DMSO-only wells. activation, % at 76.9 µM. 48,000 tested, 2.5% active;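 active means activation of at least 60% and not above a set upper limit, about 1 call in 100 departs from these limits; inconclusive means activation of 40% to 60%, or above that upper limit; inactive means activation under 40%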; further: 0% is about no effect
#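 Luminescent readout of beta-Gal complementation quantifies ligand-induced beta-arrestin association with GPR32 in CHO-K1 cells; 90 min compound incubation at 37 °C, detection 1 h at room temperature.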
# GALC G270D up = raises human GALC G270D mutant activity in cells; AID 1159614; 45,000 tested, 0.1% active; Potency, µM (doses to about 57.5 µM), actives largely listed as activators; 145M-Twi-hGALC-G270D cells (Twitcher mouse brain line with human GALC G270D), HMU-beta-Gal fluorescence, 48 h; P54803; further: potency means the concentration at half of the fitted maximal effect; 0% is about no effect; nearly all actives have a fitted effect of over 65% in size
#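 Fluorogenic HMU-b-Gal hydrolysis (0.1 mM final, pH 5.2 citrate-phosphate with 1 mg/mL sodium taurocholate; carbonate stop buffer) measures mutant GALC activity after compound treatment of live 145M-Twi Twitcher brain cells stably carrying human GALC-G270D, with wild-type GALC line alongside; activation sought.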
# p53null 39C kill = kills p53 null cells at the nonpermissive temperature; H1299 p53-null (neo) cells, 39C, ATPlite viability, 24 h; Potency, µM (series often up to 46.1 µM), inactives show at the top dose activity, negative = cell killing, usual class: cytotoxic; 55,000 tested, 0.97% active; AID 904;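 further: potency means the concentration at half of the fitted maximal effect; 0% = DMSO only and -100% = full killing by 100 µM tamoxifen; nearly all actives have a fitted effect of over 50% in size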
#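 Temperature-shift cytotoxicity format: compound titrations on p53-null or A138V-expressing H1299 cells held 24 hr at 39C, cell ATP then measured, AC50 from Hill model.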
# NTMT1 inhibitor = inhibitors of human N-terminal methyltransferase NTMT1; NTMT1 MTase-Glo SAH luminescence, purified enzyme; Potency, µM (highest dose often 114 µM), inactives show top-dose activity change, negative = inhibition, actives largely listed as inhibitors; 59,000 tested, 2.5% active; AID 1645870; Q9BV86;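 further: potency means the concentration at half of the fitted maximal effect; plate controls were DMSO vehicle for no effect and no enzyme for full effect; nearly all actives have a fitted effect of over 65% in size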
# Target sequence (Q9BV86 whole entry, looked up): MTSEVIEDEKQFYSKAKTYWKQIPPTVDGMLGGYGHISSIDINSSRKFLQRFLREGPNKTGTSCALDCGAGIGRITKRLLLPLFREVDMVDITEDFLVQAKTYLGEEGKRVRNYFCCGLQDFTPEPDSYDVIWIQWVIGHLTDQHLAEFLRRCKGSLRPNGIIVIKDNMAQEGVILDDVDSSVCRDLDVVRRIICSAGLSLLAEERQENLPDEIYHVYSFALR
# p53null 32C tox = selectivity test: cytotoxicity in p53 null cells, permissive temperature; 55,000 tested, 0.62% active; H1299-neo p53 null cells, ATP luminescence, 24 h, 32C; Potency, µM (titrated, usually from 46.1 µM), without a hit: at the top dose activity change, negative = cytotoxicity, hits mostly cytotoxic; AID 903;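 further: potency means the concentration at half of the fitted maximal effect; 0% = DMSO only and -100% = full killing by 100 µM tamoxifen; nearly all actives have a fitted effect of over 55% in size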
#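 H1299-neo (p53-null) cells, 600/well, were pre-incubated overnight at 37C, then exposed to compounds at up to 46 uM for 24 hr at 32C. Viability was measured as ATP content by luminescence, and AC50 values came from Hill fits.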
# FH mod = Identification of activators of human fumarate hydratase by quantitative high-throughput screening | Potency, µM (top dose mostly 79.9 µM), without a hit: at the top dose activity change, negative = inhibition, hits mostly inhibitors | FH coupled MDH/diaphorase resazurin fluorescence, 15 min | 54,000 tested, 0.22% active | Fumarate hydratase, mitochondrial (Homo sapiens), P07954 | AID 1347055, 2019; further: potency means the concentration at half of the fitted maximal effect; on the % scale 0 is the no-effect control and ±100 the full control effect; the screen sought activators but most active calls are inhibition curves; nearly all actives have a fitted effect of over 45% in size
# Target sequence (P07954 whole entry, looked up): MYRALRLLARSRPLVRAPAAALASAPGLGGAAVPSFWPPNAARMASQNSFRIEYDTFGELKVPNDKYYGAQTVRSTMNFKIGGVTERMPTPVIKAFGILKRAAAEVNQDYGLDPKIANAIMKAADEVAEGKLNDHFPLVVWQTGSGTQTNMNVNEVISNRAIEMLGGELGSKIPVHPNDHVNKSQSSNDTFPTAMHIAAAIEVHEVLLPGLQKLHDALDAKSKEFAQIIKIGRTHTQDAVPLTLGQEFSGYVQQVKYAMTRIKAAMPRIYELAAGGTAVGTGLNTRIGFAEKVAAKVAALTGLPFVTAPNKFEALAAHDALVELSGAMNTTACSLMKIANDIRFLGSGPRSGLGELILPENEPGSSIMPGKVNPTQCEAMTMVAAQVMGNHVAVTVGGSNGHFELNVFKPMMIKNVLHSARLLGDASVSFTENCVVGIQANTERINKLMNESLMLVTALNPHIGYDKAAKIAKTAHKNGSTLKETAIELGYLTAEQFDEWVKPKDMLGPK
# DYRK1A inh-1 = inhibitors of human DYRK1A kinase. shares compounds with NTMT1 inhibitor. recombinant DYRK1A, Kinase-Glo ATP depletion luminescence. Potency, µM (doses to about 76.9 µM), for the others: at the highest dose activity change, negative = inhibition, usual class: inhibitors. 100 tested, 80% active
# CLK4 inh-1 = inhibits human CLK4 kinase in Kinase-Glo confirmation; shares compounds with NTMT1 inhibitor; recombinant Clk4, Kinase-Glo ATP luminescence, 4.5 h; Potency, µM (highest dose often 76.9 µM), for the others: at the top dose activity, negative = inhibition, hits mostly inhibitors; 90 tested, 90% active
# CLK4 inh-2 = CLK4 kinase inhibition, SAR round 2; shares compounds with NTMT1 inhibitor; Reaction Biology kinase assay, 10 uM ATP; Potency, µM, usual class: inhibitors; 65 tested, 100% active; AID 504421; calls by dose curve
# DYRK1A inh-2 = blocks human DYRK1A kinase in radiometric assay; shares compounds with NTMT1 inhibitor; Reaction Biology kinase assay, 10 uM ATP; Potency, µM, hits mostly inhibitors; 65 tested, 90% active;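 active means compounds that showed inhibition of Dyrk1a and received a fitted potency; inactive means compounds that showed no inhibition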
# CLK2 RBC = CLK2 kinase inhibition; shares compounds with NTMT1 inhibitor; Potency, µM, usual class: inhibitors; Reaction Biology kinase assay, 10 uM ATP; 65 tested, 90% active;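 active means compound that inhibits Clk2 kinase in the dose series, with an IC50 potency reported; inactive means no inhibition seen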
# CLK3 RBC = CLK3 kinase inhibition. recombinant CLK3 kinase assay, 10 uM ATP. Potency, µM, actives largely listed as inhibitors. 65 tested, 40% active. shares compounds with NTMT1 inhibitor;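 active means compounds that inhibited Clk3 enough in the ten-dose series to give a half-maximal potency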
# DYRK1B RBC = blocks human DYRK1B kinase activity | Potency, µM, most hits filed as inhibitors | shares compounds with NTMT1 inhibitor | Recombinant Dyrk1b kinase assay, 10 uM ATP | 65 tested, 80% active | AID 504429;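 active means compounds whose dose response shows an inhibitor phenotype against the kinase Dyrk1b; inactive means compounds showing no inhibitor phenotype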
# CLK1 RBC = inhibitors of human CLK1 kinase | AID 504430 | 65 tested, 90% active | Potency, µM, usual class: inhibitors | recombinant Clk1 kinase assay, 10 uM ATP | shares compounds with NTMT1 inhibitor;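 active means compounds that block the splicing kinase Clk1 enough to give a fitted half-inhibition concentration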
# HSD17B4 counter = counter-screen for HPGD inhibitors: human HSD17B4 inhibition. shares compounds with NTMT1 inhibitor. purified HSD17B4, estradiol/NAD+, NADH fluorescence. Potency, µM (doses to about 57.1 µM), for inactives: top-dose activity change, negative = inhibition, usual class: inhibitors. 230 tested, 10% active. AID 743187
# ALDH1A1 counter = counter-screen for HPGD inhibitors: human ALDH1A1 inhibition. 230 tested, 93% active. shares compounds with NTMT1 inhibitor. Potency, µM (titrated, usually from 57.1 µM), inactives show at the top dose activity change, negative = inhibition, most hits filed as inhibitors. recombinant ALDH1A1, NADH fluorescence, propionaldehyde/NAD+
# NNMT inh = counter-screen for NTMT1 inhibitors: human NNMT inhibition. shares compounds with NTMT1 inhibitor. Potency, µM (doses to about 57.1 µM), for inactives: at the highest dose activity, negative = inhibition, hits mostly inhibitors. NNMT MTase-Glo luminescence, SAH detection. 120 tested, 10% active. AID 1645878
# Numbers without * were called inactive; i = inactive; u = inconclusive; x = no result given; [ ] = another dose, or the depositor's remark. Unless noted, the call rests on the fitted dose curve; in most records, active means well fitted curve in the direction sought with a large enough effect; inconclusive means small, poorly fitted or top-dose-only effect, or another doubt; inactive means no such curve, though single readings can be large; an effect the other way counts as inactive or inconclusive.
SMILES,GPR32 ag,GALC G270D up,p53null 39C kill,NTMT1 inhibitor,p53null 32C tox,FH mod,NNMT inh,others
CN1CCN(c2ncc3nc(-c4cn(C)c5ccccc45)c(=O)n(Cc4cccs4)c3n2)CC1,x,x,x,x,x,x,x,CLK4 inh-1=-9%
c1nc(NCCc2cnc[nH]2)c2cc(-c3ccoc3)ccc2n1,x,x,x,-2%,x,x,x,DYRK1A inh-1=4.1µM*
CN(Cc1nccs1)c1ncnc2ccc(-c3ccc4c(c3)OCO4)cc12,x,x,x,7.1µM*,x,3%,x,DYRK1A inh-1=0.065µM*;CLK4 inh-2=0.02*;DYRK1A inh-2=0.051µM*;CLK2 RBC=0.59µM*;CLK3 RBC=4.7µM*;DYRK1B RBC=0.18µM*;CLK1 RBC=0.028µM*
Cc1ccc(OCCn2c(CCNC(=O)c3ccc(Br)o3)nc3ccccc32)cc1,x,x,x,14%,x,x,x,
COc1ccccc1NC(=O)Nc1ccc2ccccc2c1,x,x,x,-9%[57.5 µM],x,u,-14%,
COc1c/c(=C2\C=c3ccccc3=N2)[nH]/c1=C\c1[nH]c(C)cc1C,x,x,x,u,x,0%,x,
CCc1nc(C(N)=O)c(Nc2ccc(N3CCC(N4CCN(C)CC4)CC3)c(OC)c2)nc1NC1CCOCC1,x,x,x,20µM*,x,-1%[53.3 µM],-16%[38.3 µM],
Cc1ccc(CNc2ncnc3ccc(-c4ccoc4)cc23)o1,x,x,x,-5%,x,x,x,DYRK1A inh-1=6.5µM*
COc1ccc(C2=N[C@@H](c3ccc(Cl)cc3)[C@@H](c3ccc(Cl)cc3)N2C(=O)N2CCNC(=O)C2)c(OC(C)C)c1,x,x,x,2%[57.5 µM],x,-7%,x,
CC(c1ccco1)N(C)c1ncnc2ccc(-c3ccc4c(c3)OCO4)cc12 (stereo not drawn),x,x,x,x,x,x,x,DYRK1A inh-1=0.26µM*
c1csc(CNc2ncnc3ccc(-c4ccc5c(c4)OCCO5)cc23)c1,x,x,x,u,x,x,x,DYRK1A inh-1=0.37µM*
Cc1cc2c(c(=O)[nH]1)OC(C(O)CC(C)C)O2 (stereo not drawn),x,x,x,-16%,x,-1%,2%,
COc1cccc(/C=C/c2nc(C#N)c(N3CCCCCC3)o2)c1,-6,u,-6%,-6%,-8%,-21%,x,
O=C(O)c1ccnc2cc(-c3nc4ccccc4n3CCN3CCCCC3)sc12,x,x,x,-18%[57.5 µM],x,13µM*,-6%,
COc1cccc(NS(=O)(=O)c2ccc(NCc3cccc(OC)c3O)cc2)c1,x,x,x,-1%,x,x,x,
CN(CCc1ccco1)c1ncnc2ccc(-c3ccc4c(c3)OCO4)cc12,x,x,x,u,x,x,x,CLK4 inh-1=0.092µM*
Nc1c(C(=O)Nc2ccc(C(=O)O)cc2)sc2nc3c(cc12)CCCC3,27,i,u,25µM*,u,-18%,x,
COc1ccc(-n2cnc3cc(C(=O)N4CCCCC4)ccc32)cc1,x,x,x,u,x,x,x,HSD17B4 counter=-21%;ALDH1A1 counter=1.4µM*
COC(=O)c1ccc([C@H]2c3[nH]c4ccccc4c3C[C@H](C(=O)OC)N2C(=O)CCl)cc1,x,x,x,18%,x,x,x,
Cc1occc1-c1ccc2ncnc(NCCc3cnc[nH]3)c2c1,x,x,x,u,x,x,x,DYRK1A inh-1=9.2µM*
COC(=O)c1ccc(CNC(=O)c2nc(Cn3nc(C)c(Br)c3C)no2)cc1,10,i,5%,28%,25%,-13%,x,
CN(C)c1ccc(Nc2nc(N)n(C(=O)c3c(F)cccc3F)n2)cc1,x,x,x,u,x,-25%[53.3 µM],-13%,
COc1ccccc1CNC(=O)CSc1ncc2c(n1)-c1ccc(Cl)cc1N(Cc1ccccc1)S2(=O)=O,-5,i,-11%,2%,-8%,-7%,x,
N#Cc1ccc(Nc2nc(-c3ccc(O)cc3O)cs2)cc1C(F)(F)F,x,x,x,u,x,u,-28%,
CC(C)CCn1c(/C=C/c2ccccc2)nc2ccccc21,-31,i,u,-4%,u,u,x,
CC(O)c1ccc(-c2ccc3ncnc(NCCc4cnc[nH]4)c3c2)o1 (stereo not drawn),x,x,x,u,x,x,x,CLK4 inh-1=1.5µM*
Cc1ccc(CNC(=O)C(C)n2nc(C)c3sc4ccccc4c3c2=O)cc1 (stereo not drawn),-24,i,u,-4%,-19%,-11%,x,
Cc1ccc(-n2nc(C(=O)N3CCN(c4cccc(C(F)(F)F)c4)CC3)c(=O)n(C)c2=O)cc1,-6,i,30%,u,34%,-28%,x,
C[C@@H](Oc1cc(-c2cnn(C3CCNCC3)c2)cnc1N)c1c(Cl)ccc(F)c1Cl,x,x,x,18µM*,x,-8%,u,

# High-throughput results (PubChem)
